APP transl inh = APP translation inhibition. hit rate 0.82% among 190,000. SH-SY5Y APP 5'UTR-luciferase reporter, luminescence. AID 1285. inhibition, % at 2 µM;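 active = inhibition above a set limit, derived from the sample mean plus 3 SD, cut at about 45% in these data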
Hsp70 act = switches on Hsp70 transcription. hit rate 0.04% among 200,000. HeLa Hsp70 promoter luciferase reporter, luminescence; scaled: vehicle 0, proteasome-inhibitor control 100%. activation, % at 10 µM. AID 1203;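 active = activation above the mean across all tested compounds plus 3 SD, cutoff set per campaign, cut at about 5.5% in these data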
STAT1 activator = increases IFN-gamma driven STAT1 reporter signal; NIH 3T3 STAT1-luciferase reporter, luminescence; 100% = IFN-gamma alone, no compound; activation (% of control), % at 5.5 µM; hit rate 2.6% among 200,000; AID 932;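 active = activation above the screen-wide mean activation plus 3 SD, cut at about 130% in these data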
APP 5'UTR act = APP 5'UTR luciferase reporter activation | SH-SY5Y APP 5'UTR luciferase reporter, luminescence; zero percent = DMSO vehicle wells | activation, % at 2 µM | hit rate 1% among 190,000 | AID 1276;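 active = activation above a set limit, based on mean plus 3 SD of controls, cut at about 140% in these data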
NF-kB expr up = raises NF-kB expression in human neuronal cells | fold change at 12.5 µM | NF-kB reporter expression; stronger effect = higher value | hit rate 1.6% among 190,000 | AID 1239; in the data active = fold change above about 3.3
Wee1 stabilizer = inhibitors of human Wee1 degradation; P30291; HeLa Luc-Wee1K328M stability, luciferase luminescence; 100% = proteasome inhibitor MG132 effect; reporter increase, % at 5 µM; hit rate 1.2% among 220,000; AID 1321;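 active = activation above the mean of all tested compounds plus 3 SD, set per screening run, cut at about 8.8% in these data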;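 note: cells exposed to compound for 20 h before luminescence read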
Target sequence (P30291 whole entry K328M): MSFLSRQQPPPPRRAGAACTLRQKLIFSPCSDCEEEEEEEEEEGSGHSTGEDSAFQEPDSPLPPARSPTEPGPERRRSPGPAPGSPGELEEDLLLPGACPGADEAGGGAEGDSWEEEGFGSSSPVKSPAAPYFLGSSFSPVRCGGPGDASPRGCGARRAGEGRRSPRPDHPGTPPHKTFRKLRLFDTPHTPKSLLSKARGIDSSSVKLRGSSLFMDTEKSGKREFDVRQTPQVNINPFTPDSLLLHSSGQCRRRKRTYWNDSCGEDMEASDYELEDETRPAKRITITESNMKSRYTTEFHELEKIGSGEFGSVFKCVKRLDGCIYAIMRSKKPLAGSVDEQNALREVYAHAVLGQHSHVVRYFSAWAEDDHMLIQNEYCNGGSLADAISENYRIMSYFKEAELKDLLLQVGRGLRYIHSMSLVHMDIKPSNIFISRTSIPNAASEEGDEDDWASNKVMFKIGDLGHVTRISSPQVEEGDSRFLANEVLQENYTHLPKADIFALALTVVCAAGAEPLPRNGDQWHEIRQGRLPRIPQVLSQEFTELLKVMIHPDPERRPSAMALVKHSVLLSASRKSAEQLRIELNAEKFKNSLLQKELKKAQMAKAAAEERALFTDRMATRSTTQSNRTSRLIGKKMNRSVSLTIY
Numbers stand for hits. The list is not random: actives were taken first. Their share in the collection is about 4.8%.

O=C(CSc1nnc2ccccn12)NCc1ccc2c(c1)OCO2 was read as APP transl inh inactive, Hsp70 act inactive, STAT1 activator inactive, APP 5'UTR act inactive, NF-kB expr up inactive and Wee1 stabilizer inactive.
`CCOC(=O)c1c(CSC(=N)N)n(C)c2cc(Br)c(OC(C)=O)cc12` gave Wee1 stabilizer inactive.
For Cc1c(N=Cc2cccnc2)c(=O)n(-c2ccccc2)n1C the results were APP transl inh inactive, Hsp70 act inactive, STAT1 activator inactive, APP 5'UTR act inactive and Wee1 stabilizer inactive.
COc1cccc(NC(=O)Nc2ccc3c(c2)nc(C)n3C)c1 was read as APP transl inh inactive, Hsp70 act inactive, STAT1 activator inactive, APP 5'UTR act inactive, NF-kB expr up 5.7 and Wee1 stabilizer inactive.
Screening Cc1ccc(-n2ncc(C(=O)Nc3cc(Cl)cc(Cl)c3)c2C2CCNCC2)cc1C returned APP transl inh 78.9, Hsp70 act inactive, STAT1 activator inactive, APP 5'UTR act inactive, NF-kB expr up inactive and Wee1 stabilizer inactive.
COC(=O)C1=C(N)Oc2cc(C)n(Cc3cccnc3)c(=O)c2C1c1cc(OC)ccc1OC (configuration not stated) was read as APP transl inh inactive, Hsp70 act inactive, STAT1 activator inactive, APP 5'UTR act inactive, NF-kB expr up inactive and Wee1 stabilizer inactive.
Screening O=C(COc1ccccc1)Nc1ccccc1Cl returned APP transl inh inactive, Hsp70 act inactive, STAT1 activator 132.2, APP 5'UTR act inactive, NF-kB expr up inactive and Wee1 stabilizer inactive.
Screening O=C1OCCC1Sc1nc2ccccc2s1 (configuration not stated) returned APP transl inh inactive, Hsp70 act inactive, STAT1 activator inactive, APP 5'UTR act inactive, NF-kB expr up inactive and Wee1 stabilizer inactive.
For CCc1ccccc1NC(=O)CN(C)C(=O)Cn1ncc(Cl)c(Cl)c1=O the results were APP transl inh 97, Hsp70 act inactive, STAT1 activator inactive, APP 5'UTR act inactive, NF-kB expr up inactive and Wee1 stabilizer inactive.
For O=C(COc1ccc(S(=O)(=O)N2CCCC2)cc1)NCCC1=CCCCC1 the results were APP transl inh inactive, Hsp70 act inactive, STAT1 activator inactive, NF-kB expr up inactive and Wee1 stabilizer inactive.
`CC(C)c1ccc(/C=N/NC(=O)c2ccccc2Cl)cc1` gave APP transl inh 61, Hsp70 act inactive, STAT1 activator 139, APP 5'UTR act inactive, NF-kB expr up inactive and Wee1 stabilizer 8.9.
For Clc1ccccc1-c1nc(-c2cccnc2)no1 the results were APP transl inh inactive, Hsp70 act inactive, STAT1 activator 129, APP 5'UTR act inactive, NF-kB expr up inactive and Wee1 stabilizer inactive.
CCc1ccc(NC(=O)c2cnn3ccccc23)cc1 was read as APP transl inh inactive, Hsp70 act inactive, STAT1 activator inactive, APP 5'UTR act inactive, NF-kB expr up 4 and Wee1 stabilizer inactive.
For COC(=O)c1scc(C)c1-n1ccc(C(=O)C(=O)N(C)C)c1 the results were APP transl inh inactive, Hsp70 act inactive, STAT1 activator inactive, APP 5'UTR act inactive, NF-kB expr up inactive and Wee1 stabilizer inactive.
Screening O=C(Nc1ccccc1Br)c1ccc(OC(=S)N2CCOCC2)cc1 returned APP transl inh inactive, Hsp70 act inactive, STAT1 activator 135, APP 5'UTR act inactive, NF-kB expr up inactive and Wee1 stabilizer inactive.
For CCN1CCN(C(=O)c2nn(-c3ccc(OC)cc3)c(=O)c3c2c2ccccc2n3C)CC1 the results were APP transl inh inactive, Hsp70 act inactive, STAT1 activator inactive, APP 5'UTR act inactive, NF-kB expr up inactive and Wee1 stabilizer inactive.
CSc1nc2ncc3c(n2n1)CC(C)(C)CC3=O was read as APP transl inh inactive, Hsp70 act inactive, STAT1 activator inactive, APP 5'UTR act inactive, NF-kB expr up inactive and Wee1 stabilizer 8.9.
For Cc1ccc(-c2nnc(CSc3nnc(C)s3)o2)cc1 the results were APP transl inh inactive, Hsp70 act inactive, STAT1 activator inactive, APP 5'UTR act inactive, NF-kB expr up inactive and Wee1 stabilizer inactive.
For Cc1ccc(NC(=S)NNC(=O)c2c(Cl)c(C)nn2C)cc1 the results were APP transl inh inactive, Hsp70 act inactive, STAT1 activator inactive, APP 5'UTR act inactive, NF-kB expr up inactive and Wee1 stabilizer inactive.
`CCOC(=O)c1c(C)[nH]c2ccc(O)cc12` gave APP transl inh 50, Hsp70 act inactive, STAT1 activator inactive, APP 5'UTR act inactive, NF-kB expr up inactive and Wee1 stabilizer inactive.
`Cc1ccc(Nc2nc(C(=O)N3CCC(C(=O)NC(C)C)CC3)cs2)cc1` gave Wee1 stabilizer inactive.
For Cc1cccc(NC(=O)Nc2ccc(C)cc2Br)c1 the results were APP transl inh inactive, Hsp70 act inactive, STAT1 activator inactive, APP 5'UTR act inactive, NF-kB expr up inactive and Wee1 stabilizer inactive.
Screening CC(C)C(NC(=O)C1CCCCC1)C(=O)Nc1ccncc1 (configuration not stated) returned APP transl inh inactive, Hsp70 act inactive, STAT1 activator inactive, APP 5'UTR act inactive, NF-kB expr up inactive and Wee1 stabilizer inactive.
Screening COc1ccc(NC(=S)Nc2ccccn2)c(OC)c1 returned APP transl inh inactive, Hsp70 act inactive, STAT1 activator 136, APP 5'UTR act inactive, NF-kB expr up inactive and Wee1 stabilizer inactive.
`COC(=O)c1c(C)noc1-c1cc(C)on1` gave APP transl inh inactive, Hsp70 act inactive, STAT1 activator inactive, APP 5'UTR act inactive, NF-kB expr up inactive and Wee1 stabilizer inactive.
COCCCNCCCOc1ccc(C)cc1Br was read as APP transl inh inactive, Hsp70 act inactive, STAT1 activator inactive, APP 5'UTR act inactive, NF-kB expr up inactive and Wee1 stabilizer inactive.
`O=C(Nc1ccccc1)N1CC=C(c2ccccc2)CC1` gave APP transl inh inactive, Hsp70 act inactive, STAT1 activator 145, APP 5'UTR act inactive, NF-kB expr up inactive and Wee1 stabilizer inactive.
For Cc1ccc(-c2cc(N)n(-c3ccc(C)cc3)n2)cc1 the results were APP transl inh inactive, Hsp70 act inactive, STAT1 activator inactive, APP 5'UTR act inactive, NF-kB expr up inactive and Wee1 stabilizer inactive.
Screening OC1(c2cccc(C(F)(F)F)c2)CCN(c2ccc(-c3ccccc3)nn2)CC1 returned APP transl inh inactive, Hsp70 act inactive, STAT1 activator 141, APP 5'UTR act inactive, NF-kB expr up inactive and Wee1 stabilizer inactive.
CCOc1cc(N2CCOCC2)c(OCC)cc1NC(=O)COC(=O)CCc1c[nH]c2ccccc12 was read as APP transl inh inactive, Hsp70 act inactive, STAT1 activator inactive, APP 5'UTR act inactive, NF-kB expr up inactive and Wee1 stabilizer inactive.
Clc1nc(-c2ccccn2)nc2scc(-c3ccccc3)c12 was read as APP transl inh inactive, Hsp70 act inactive, STAT1 activator inactive, APP 5'UTR act inactive, NF-kB expr up 3.3 and Wee1 stabilizer inactive.
